In PubChem BioAssay:
Activity calls are given as the source filed them. No rule for the calls is given here.

The compounds below were run against Pantothenate synthetase (Mycobacterium tuberculosis (strain ATCC 25618 / H37Rv)) (UniProt P9WIL5) (assay: Recombinant Mtb pantothenate synthetase (PanC) inhibitors, coupled enzyme, confirmatory (AID 375;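 also: 0% = full reaction with vehicle and 100% = no enzyme background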)). Conditions: coupled enzyme assay; at 10 µM, stronger effect = higher value.
Sequence of Pantothenate synthetase (Mycobacterium tuberculosis (strain ATCC 25618 / H37Rv)) (P9WIL5 whole entry, looked up): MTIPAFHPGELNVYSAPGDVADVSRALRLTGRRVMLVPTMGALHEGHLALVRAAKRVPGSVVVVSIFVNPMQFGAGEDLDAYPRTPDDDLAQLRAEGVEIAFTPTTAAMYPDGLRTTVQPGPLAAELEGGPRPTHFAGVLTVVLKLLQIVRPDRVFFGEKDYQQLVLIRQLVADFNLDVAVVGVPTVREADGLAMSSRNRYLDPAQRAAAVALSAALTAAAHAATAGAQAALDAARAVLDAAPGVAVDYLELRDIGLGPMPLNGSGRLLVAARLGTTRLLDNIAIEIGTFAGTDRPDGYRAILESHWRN

`O=C(CN1CCN(C2CCCCC2)CC1)Nc1ccccc1-c1ccccc1` was tested. Which inhibition did it give?
The inhibition was 6% (inactive).

How did the inhibition turn out when `CCCC(=O)Nc1nc2ccc(S(N)(=O)=O)cc2s1` was run?
The inhibition was 0% (inactive).

`O=c1[nH]c2sc3c(c2c2nncn12)CCCC3` was tested. Which inhibition did it give?
Its inhibition is 0% (inactive).

Which inhibition does the source give for `CCCCc1nc(NCCNC(=O)c2ccco2)c(C#N)c2c1CSC(C)(C)C2` here?
The inhibition was 3% (inactive).

How did the inhibition turn out when `COC(=O)/C=c1\sc2ncnn2c1=O` was run?
The inhibition was 0% (inactive).

`O=C(C1CCCN(S(=O)(=O)c2cccnc2)C1)N1CCn2c1nc1ccccc12` (stereo not given) was tested. Which inhibition did it give?
Its inhibition is 0% (inactive).

`O=C(NCCc1ccccc1)C1CCCN(S(=O)(=O)c2cccs2)C1` (stereo not given) was tested. Which inhibition did it give?
The inhibition was 9% (inactive).

Which inhibition does the source give for `C/C=C(\CS(=O)(=O)c1ccccc1)S(=O)(=O)c1ccccc1` here?
The inhibition was 0% (inactive).

Which inhibition does the source give for `CC(C)OC(=O)CSc1nc2cccnc2n1C1CCCCC1` here?
Its inhibition is 4% (inactive).

Which inhibition does the source give for `Cc1nn(Cc2ccccc2Cl)c(C)c1NC(=O)C1C2CCC(O2)C1C(=O)O` (stereo not given) here?
Its inhibition is 1% (inactive).

Which inhibition does the source give for `N#CC1=C(N)Oc2cc(O)ccc2C1C1CCCCC1` (stereo not given) here?
The inhibition was 0% (inactive).

`Cc1cccc(-n2ncc3c(NCc4ccccn4)ncnc32)c1` was tested. Which inhibition did it give?
The inhibition was 6% (inactive).

How did the inhibition turn out when `CCCn1c(O)c(CN2CCCC(C)C2)c(C)c(C#N)c1=O` (stereo not given) was run?
Its inhibition is 10% (inactive).

`Cc1nc(NC(=O)c2ccccc2)sc1-c1csc(NCc2ccco2)n1` was tested. Which inhibition did it give?
The inhibition was 0% (inactive).

With `CC(=O)Nc1ccc(NC(=O)C(C)Oc2ccccc2F)cc1` (stereo not given) as the compound, how does the inhibition read?
Its inhibition is 0% (inactive).

`COc1ccc(-c2nc(C#N)c(NCCCN(C)C)o2)cc1OC` was tested. Which inhibition did it give?
The inhibition was 0% (inactive).

For `CC(C)(C)n1nnnc1CN(Cc1ccco1)Cc1cc2cc3c(cc2[nH]c1=O)OCO3`, which inhibition is on record?
Its inhibition is 0% (inactive).

With `CC(=O)NCCCCCCNC(C)=O` as the compound, how does the inhibition read?
The inhibition was 0% (inactive).

For `CCOc1cc2oc(=O)c3c(c2cc1Cl)CCC3`, which inhibition is on record?
The inhibition was 0% (inactive).

With `Cc1ccc(OCC(=O)N2CCN(C(=O)CCC3CCCC3)CC2)cc1` as the compound, how does the inhibition read?
Its inhibition is 0% (inactive).

Which inhibition does the source give for `CN1C(=O)c2oc3ccccc3c(=O)c2C1c1ccccn1` (stereo not given) here?
The inhibition was 0% (inactive).

With `Cc1cc2ncc(C(=O)Nc3ccccc3)c(C)n2n1` as the compound, how does the inhibition read?
The inhibition was 7% (inactive).

With `COc1cccc(C(=O)Nc2ccc(C)cc2)c1` as the compound, how does the inhibition read?
Its inhibition is 1% (inactive).

`Cc1cccc(-n2c(=O)cc(N3CCN(c4ccc(F)cc4)CC3)[nH]c2=O)c1` was tested. Which inhibition did it give?
Its inhibition is 0% (inactive).

For `CCOc1ccc(NC(=O)CSc2nc3cccnc3n2CC)cc1`, which inhibition is on record?
The inhibition was 0% (inactive).

How did the inhibition turn out when `O=C1CC(=O)N(Cc2cccs2)C(=O)N1` was run?
Its inhibition is 0% (inactive).

`Cc1cccc(C2c3c(n(C)c(=O)n(C)c3=O)N=C3c4ccccc4C(=O)C32)c1` (stereo not given) was tested. Which inhibition did it give?
Its inhibition is 7% (inactive).

`COCC(=O)NC(c1ccccc1)c1ccccc1` was tested. Which inhibition did it give?
Its inhibition is 7% (inactive).

For `N#CCc1ccc(NC(=O)Nc2cccc(Cl)c2)cc1`, which inhibition is on record?
Its inhibition is 0% (inactive).

For `O=C(C(Cc1ccccc1)n1cccc1)N1CCCCCC1` (stereo not given), which inhibition is on record?
The inhibition was 8% (inactive).

For `COc1ccccc1C(=O)Nc1ccc(N2CCN(S(C)(=O)=O)CC2)cc1`, which inhibition is on record?
The inhibition was 0% (inactive).

`N#Cc1c(N)nc2c(c1-c1ccncc1)CCCCC2` was tested. Which inhibition did it give?
Its inhibition is 8% (inactive).

`OCc1nc2ccccc2n1CCCOc1ccccc1` was tested. Which inhibition did it give?
The inhibition was 0% (inactive).

For `COCc1nnc(NS(=O)(=O)c2ccc(Br)cc2)s1`, which inhibition is on record?
The inhibition was 2% (inactive).

How did the inhibition turn out when `Cc1c(CCC#N)c(N2CCN(C3CCCCC3)CC2)n2c(nc3ccccc32)c1C#N` was run?
The inhibition was 3% (inactive).

With `Cc1ccccc1N(CC(=O)NCC1CCCO1)C(=O)C1(C)CC(=O)N=C2C=CC=CN21` (stereo not given) as the compound, how does the inhibition read?
Its inhibition is 0% (inactive).

`Cc1cc(C(=O)CSCc2nnc3n(CCC(C)C)c(=O)c4ccccc4n23)c(C)n1C` was tested. Which inhibition did it give?
The inhibition was 8% (inactive).

Which inhibition does the source give for `O=C1CCC(=O)N1OCCCOc1ccc(Br)cc1Cl` here?
The inhibition was 0% (inactive).

`COc1ccc(NC(=O)Nc2cc(C)ccc2OC)cc1` was tested. Which inhibition did it give?
Its inhibition is 0% (inactive).

With `O=C(c1nn2cccnc2c1Cl)N1CCN(c2ccccc2)CC1` as the compound, how does the inhibition read?
Its inhibition is 6% (inactive).
